In the library only some 19% were active in any assay of this set; here they are far more common.
KB-V1 cytotox: KB-V1 MDR subline cytotoxicity; KB-V1 MDR cells viability, CellTiter-Glo, 72 h; Potency, µM (series often up to 46.1 µM), most hits filed as cytotoxic; 400,000 tested, 3.4% active; further: nearly all actives have a fitted effect of over 60% in size
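Cytotoxicity via CellTiter-Glo luminescence after 72 h compound exposure at 37 degrees C. Cells: drug-selected KB-V1 line, DMEM phenol-red free plus 10% FBS. Compounds tested at multiple concentrations; normalized data fitted to concentration-effect curves.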
DT40 TDP1 no CPT: qHTS for Inhibitors of human tyrosyl-DNA phosphodiesterase 1 (TDP1): qHTS in cells in absence of CPT | 420,000 tested, 15% active | DT40 Tdp1-/- hTDP1 cells, no CPT, ATP luminescence, 48 h | Potency, µM (highest dose often 46.2 µM), inactives show at the top dose activity change, negative = growth inhibition, most hits filed as inhibitors | AID 686978, 2013; further: nearly all actives have a fitted effect of over 55% in size
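A cellular qHTS used chicken DT40 cells lacking endogenous Tdp1 but carrying stably transfected human TDP1. Compounds were applied without camptothecin, and cell growth kinetics were judged by ATP-dependent luminescence after ≥48 hr.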
DT40 TDP1 CPT: DT40-hTDP1 cell growth loss with CPT; chicken DT40 Tdp1-/-;hTDP1 cells + 20 nM CPT, ATP luminescence, 48 h; Potency, µM (doses to about 46.2 µM), inactives show top-dose activity change, negative = growth inhibition, most hits filed as inhibitors; 420,000 tested, 12% active; AID 686979; further: nearly all actives have a fitted effect of over 55% in size
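Cell growth measured by CellTiter-Glo luminescence after a minimum 48 h, 37 C compound exposure with 20 nM CPT in Tdp1-knockout DT40 cells stably expressing hTDP1, seeded 400/well; qHTS titration format.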
HT1080-NT tox: kills 2HG-producing HT-1080-NT fibrosarcoma cells | 360,000 tested, 1.6% active | Potency, µM (top dose mostly 46.1 µM), without a hit: at the top dose activity, negative = less viability, actives largely listed as cytotoxic | AID 686970 | HT-1080-NT fibrosarcoma viability, CellTiter-Glo ATP luminescence, 48 h;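 further: NT is the 2HG producing partner of a matched IDH1 knockdown line; 0% = DMSO-treated cells and -100% = media-only wells without cells; nearly all actives have a fitted effect of over 55% in size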
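HT-1080-NT fibrosarcoma cells (2HG-overproducing), 750 cells/well in RPMI with 5% FBS, dosed after 2 h and incubated 48 h at 37C. CellTiter-Glo luminescence normalized to DMSO and no-cell wells; concentration-response curves fitted and classed.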
KB-3-1 tox: kills parental KB-3-1 adenocarcinoma cells; KB-3-1 viability, CellTiter-Glo ATP luminescence, 72 h; Potency, µM (highest dose often 46.1 µM), actives largely listed as cytotoxic; 400,000 tested, 1.4% active; further: nearly all actives have a fitted effect of over 60% in size
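KB-3-1 cells, DMEM (no phenol red) + 10% FBS; compound by pin transfer, 72 h, 37 °C. Readout: CellTiter-Glo luminescence after 10 min. Data normalized, curve-fitted.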
HT1080 IDH1KD tx: kills HT-1080 cells with IDH1 knockdown; 360,000 tested, 2% active; HT-1080 IDH1 knockdown viability, ATP luminescence, 48 h; Potency, µM (highest dose often 46.1 µM), inactives show top-dose activity, negative = toxicity, usual class: cytotoxic;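 further: 0% = DMSO wells and -100% = cell-free medium wells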
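After a 2 h attachment period, IDH1KD HT-1080 cells took pin-transferred compound for 48 h at 37 °C; ATP-based luminescence after 10 min room-temperature reagent incubation reported viability.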
* = called active by the depositor; i = inactive; u = inconclusive; x = no result given; [ ] = remark or other dose. The call rests on the fitted dose curve; in most records, active means well fitted curve in the direction sought with a large enough effect; inconclusive means small, poorly fitted or top-dose-only effect, or another doubt; inactive means no such curve, though single readings can be large; an effect the other way counts as inactive or inconclusive. Unless noted, on the % scale 0 is the no-effect control and ±100 the full control effect; potency means the concentration at half of the fitted maximal effect.

SMILES	KB-V1 cytotox	DT40 TDP1 no CPT	DT40 TDP1 CPT	HT1080-NT tox	KB-3-1 tox	HT1080 IDH1KD tx
CCc1ccc2nc(N(CCCN(C)C)C(=O)c3ccc(S(=O)(=O)N4CCCC4)cc3)sc2c1	i	u	u	-29.2%	i	-28.3%
CCOc1cccc(C(=O)N(Cc2ccc(N(C)C)cc2)CC2CCCO2)c1 (centres undefined)	x	16.4µM*	14.6µM*	x	x	x
O=S(=O)(Nc1cccc(-c2ccc(N3CCOCC3)nn2)c1)c1ccccc1C(F)(F)F	i	u	-25.6%	x	i	x
Cc1ccc(NC(=O)CSc2nc3ccccc3c3nc(CCc4c(C)n[nH]c4C)nn23)c(C)c1	i	-28.7%	-26.2%	x	i	x
CCC(C)NC(=O)Cn1c(=O)n(-c2ccc(C)cc2)c(=O)c2ccccc21 (centres undefined)	i	1.0%	-4.1%	x	i	x
COc1ccc(C)cc1S(=O)(=O)N1CCC(C)CC1	18.4µM*	-18.4%	-6.2%	-6.3%	i	-3.1%
COc1cc(F)ccc1S(=O)(=O)N1CCN(C23CC4CC(CC(C4)C2)C3)CC1	i	-15.0%	0.6%	-0.7%	u	-9.9%
COc1cc(C(=O)Oc2ccccc2/C=N/NC(=O)c2ccc(C)cc2)cc(OC)c1OC	i	0.651µM*	1.03µM*	u	8.2µM*	u
Cc1c(C)n(Cc2ccccc2)c2ccc(C(=O)NCCN3CCOCC3)cc12	i	-29.0%	u	-26.0%	i	-20.7%
C[N+](C)(C)c1ccc(/C=N/Nc2nc(Cl)c(C#N)c(Cl)c2Cl)cc1	i	23.1µM*	u	1.0%	i	-1.6%
COc1cc(-c2csc(NC3CCCCC3)n2)cc(OC)c1OC	i	u	u	-18.3%	i	-10.8%
COc1ccc2cc(CNc3ccc(C)cc3)c(=O)n(CC(=O)Nc3cccc(C(F)(F)F)c3)c2c1	i	x	x	x	i	x
COc1cccc(C(=O)NCC2(c3ccccc3)CCCC2)c1	u	14.6µM*	u	-20.3%	i	-21.6%
CSc1cccc(CN2CCCC(CO)(Cc3cccc(Cl)c3)C2)c1 (centres undefined)	i	12.0%	-4.9%	14.2%	i	6.4%
Cc1ccc2nc(-c3ccc(Cl)cc3)c(Cc3ccccc3C(F)(F)F)n2c1	u	u	25.9µM*	2.7%	i	6.1%
C#CCN(C[C@H]1[C@H](OC(=O)NCc2ccco2)[C@H](OC(=O)NCc2ccco2)C[C@@H](C(=O)OC)[C@H]1C(=O)OC)S(=O)(=O)c1ccc(C)cc1	i	u	20.6µM*	-5.4%	i	-4.9%
Cc1ccc(-c2cc(-c3cccc(F)c3)n[nH]2)c(O)c1	i	u	-9.8%	u	i	u
O=C(CCN1C(=O)/C(=C/c2ccccc2F)SC1=S)N[C@@H](CO)Cc1ccccc1	i	16.4µM*	u	-0.9%	u	u
Cc1cc(Br)cc(Br)c1OCC(=O)NNC(=O)Nc1ccccc1	i	-21.0%	-11.6%	-0.8%	i	-1.2%
O=C1C=C(c2cccc(CO)c2)C[C@@H](c2ccc(F)cc2)C1	i	-27.0%	-28.0%	-1.1%	i	-4.4%
CC1(C)CC(=O)c2cc(C(=O)Nc3ccccc3)c(=O)[nH]c2C1	i	u	-23.6%	x	i	x
Cc1cc(C)nc(SCC(=O)Nc2ncc(Cc3cccc(Cl)c3Cl)s2)n1	u	18.4µM*	23.1µM*	2.6%	i	-4.2%
C(=N\n1cnnc1)/c1ccccn1	i	-13.3%	-4.5%	3.9%	i	1.0%
O=C(CN1C(=O)COc2ccc(S(=O)(=O)N3CCCC3)cc21)N1CCN(c2ccccc2)CC1	i	u	-23.3%	x	i	x
CC(=O)N1CCN(C(=O)c2cc(S(=O)(=O)N3CCCCC3)ccc2Cl)CC1	i	-26.6%	-6.4%	4.2%	i	0.2%
SMILES	KB-V1 cytotox	DT40 TDP1 no CPT	DT40 TDP1 CPT	HT1080-NT tox	KB-3-1 tox	HT1080 IDH1KD tx
COc1cccc(C(=O)N(Cc2cc3cc4c(cc3nc2N(C)C)OCO4)CC2CCCO2)c1 (centres undefined)	x	-14.4%	-0.4%[9.04 µM]	x	x	x
CCOC(=O)c1c(C)[nH]c(C)c1S(=O)(=O)N1CCCC(C(=O)N2CCN(c3ccccc3F)CC2)C1 (centres undefined)	i	u	u	x	i	x
OCCN(CCO)c1ccc(C(c2ccccc2Cl)c2ccc(N(CCO)CCO)cc2Cl)c(Cl)c1	i	18.4µM*	u	-26.4%	u	u
CCOC(=O)c1c(N)n(-c2ccc(Cl)c(Cl)c2)c2nc3ccccc3nc12	u	u	u	x	i	x
Clc1ccccc1NN(Cc1ccncc1)c1ccccc1Cl	i	u	u	u	u	u
COc1ccc(OC)c(S(=O)(=O)NCC(=O)NC2CCCc3ccccc32)c1 (centres undefined)	i	-7.0%	4.6%	0.7%	i	1.4%
CN(C(=O)CSc1nc2ccccc2s1)c1c(N)n(Cc2ccccc2)c(=O)[nH]c1=O	i	6.8%	-9.8%	-18.5%	i	-5.0%
COc1ccc(N2CCN(CCCNC(=O)c3ccc4nc(CCc5ccccc5)oc4c3)CC2)cc1	x	16.4µM*	14.6µM*	x	x	x
Cc1ccccc1NS(=O)(=O)c1cc(C(=O)NCc2ccco2)ccc1C	u	-6.4%	-25.9%	-19.0%	i	-16.5%
CCOC(=O)c1c(NC(=O)C[n+]2ccc(Cc3ccccc3)cc2)sc(C)c1C	u	6.51µM*	11.6µM*	u	u	u
Cc1ccc(NS(=O)(=O)c2ccc(OCC(=O)Nc3cccc([N+](=O)[O-])c3)c(C)c2)cc1	i	u	u	u	i	12.6µM*
COc1ccc(C(=O)N2CCCC2(C#N)c2ccccc2)cc1[N+](=O)[O-] (centres undefined)	i	10.3µM*	18.4µM*	4.8%	i	-0.7%
COCCN(CC(=O)NCc1ccc2c(c1)OCO2)C(=O)CCC(=O)Nc1nccs1	i	-0.8%	-2.3%	17.9%	i	10.1%
OCCNc1ncnc2c1ncn2[C@H]1CN(C2CCCC2)C[C@@H](CO)O1	i	1.2%	-1.2%	4.3%	i	12.5%
Cc1cc(C)c(OCCCCCn2ccnc2)c(C)c1	u	14.6µM*	u	-0.6%	i	-12.3%
CCN(Cc1ccccc1)C(c1cccs1)c1nnnn1C1CCCCC1 (centres undefined)	i	29.1µM*	u	u	i	u
COc1ccc(OC)c(NC(=O)Nc2nc(CN(C)C)cs2)c1	i	-23.0%	-25.5%	6.5%	i	7.1%

High-throughput results from PubChem BioAssay.
